Data on 40 molecules can be found in PubChem BioAssay (NCATS).

Inconclusive results are not listed. A number with no mark means an inactive call. Calls of active or inactive are those of the source. Calls come from the whole dose curve; as a rule, active = well fitted cell-killing curve with a large enough effect; inconclusive = small, poorly fitted or top-dose-only effect; inactive = no such curve, though single readings can be large or run the other way.
Potency is the fitted concentration of half-maximal effect.

This assay in a line: Quantitative High-Throughput drug screen in 47 multiple myeloma cell lines against the NCATS MIPE library collection: JIM3_ECACC cell viability assay (AID 1918963; note: nearly all actives have a fitted effect of over 35% in size). Conditions: JIM3 myeloma viability, CellTiter-Glo ATP, 48 h; series mostly up to 45.8 µM; viability, percent of control: at the top concentration. The text has this: PI: Beverly A. Mock Ph.D.
Laboratory of Cancer Biology and Genetics,
Center for Cancer Research, National Cancer Institute,
National Institute of Health, Bethesda, Maryland
Drug resistance and disease progression are common in multiple myeloma (MM) patients, underscoring the need for new therapeutic combinations. […] We hypothesized that effective combinations would reduce MYC expression and enhance p16 activity. […] These preclinical data identify potentially useful drug combinations for evaluation in drug-resistant MM and reveal potential mechanisms of combined drug sensitivity.
Described herein is the primary MIPE qHTS used to cherrypick compounds. Validated compounds were then further tested for potential synergistic activiy.
[1] Peat TJ, Gaikwad SM, Dubois W, Gyabaah-Kessie N, Zhang S, Gorjifard S, Phyo Z, Andres M, Hughitt VK, Simpson RM, Miller MA, Girvin AT, Taylor A, Williams D, D'Antonio N, Zhang Y, Rajagopalan A, Flietner E, Wilson K, Zhang X, Shinn P, Klumpp-Thomas C, McKnight C, Itkin Z, Chen L, Kazandijian D, Zhang J, Michalowski AM, Simmons JK, Keats J, Thomas CJ, Mock BA. Drug combinations identified by high-throughput screening promote cell cycle transition and upregulate Smad pathways in myeloma. Cancer Lett. 2023 Aug 1;568:216284. doi: 10.1016/j.canlet.2023.216284. Epub 2023 Jun 24. PMID: 37356470; PMCID: PMC10408729.
SEQUENCE No. (e.g., 1, 2, 3, etc.); […] (e.g., Cells, Incubation, Reagent, etc.); VALUE and DESCRIPTION.
1; Cells; 5 uL; white, solid bottom 1536-well Greiner assay plate.
2; Compounds; 23 nL; Kalypsis pin tool (Wako USA) equipped with a 1536-well pin head to transfer to the assay plates.
3; Incubation; 48 hours; 37C incubation.
4; Reagent;5uL; CellTiter Glo (Promega).
5; Detector; 425V; Luminescence; Viewlux PerkinElmer.
NOTES (numbers refer to Sequence numbers above)
1. The cell-based screening methods employed in this study were like those previously published. Briefly, the corresponding myeloma cell lines were screened in 1,536-well plates with 500 cells, 5-uL per well for inhibition of cell viability (assessed by measuring ATP levels with CellTiterGlo).
2. NCATS MIPE 4.0 library of approved and investigational drugs were added using the Kalypsis pin tool. Wells treated with DMSO only for 100% viability and media only wells for 0% viability were used as controls.
3. The assay plates were covered and incubated for 48 hours in a 37C, 5% CO2 incubator with controlled humidity.
4. After 48 hours, CellTilter-GloTM luminescent substrate mix (Promega) reagent was added to the assay plate and plates we incubated for 5 min at room temperature.
5. Signal was measured as median relative luminescence units on a ViewLux (PerkinElmer) multiplate reader.
[1] Heske CM, Davis MI, Baumgart JT, Wilson K, Gormally MV, Chen L, Zhang X, Ceribelli M, Duveau DY, Guha R, Ferrer M, Arnaldez FI, Ji J, Tran HL, Zhang Y, Mendoza A, Helman LJ, Thomas CJ. Matrix Screen Identifies Synergistic Combination of PARP Inhibitors and Nicotinamide Phosphoribosyltransferase (NAMPT) Inhibitors in Ewing Sarcoma. Clin Cancer Res. 2017 Dec 1;23(23):7301-7311. doi: 10.1158/1078-0432.CCR-17-1121. Epub 2017 Sep 12. PMID: 28899971; PMCID: PMC6636827.
As for `O=C(NC1CCOCC1)c1ccc(-c2cc(-c3cn[nH]c3-c3ccccn3)ccn2)cc1`, the “viability, percent of control” value is 104%. The same measure, in the same setting: to `NC1CCC(Nc2nc(Nc3ccc(C(=O)N4CCCCC4)cc3)c3ncn(-c4cccc(F)c4)c3n2)CC1` (stereo not given) belongs 92.7%.

As to `O=C(N[C@@H](c1ccccc1)[C@@H]1CCCCN1)c1cccc(C(F)(F)F)c1Cl`, the “viability, percent of control” value is 105%. With `COc1cc(NC(=O)c2ccc(-c3ccc(Cl)cc3)o2)cc(OC)c1`, the Potency was 11.8 µM (active). For the molecule `CC(C)(C)c1cc(C(=O)O)c(NC(=O)Nc2ccc3[nH]ncc3c2)s1`, the “viability, percent of control” value is 83.9%. Still for that read-out and setting: with `C[C@]12CC[C@@H]3c4ccc(O)cc4C[C@@H](CCCCCCCCCS(=O)CCCC(F)(F)C(F)(F)F)[C@H]3[C@H]1CC[C@H]2O` (stereo not given in full) the figure was 92.8%; with `C[C@@H]1CCN(C(=O)CC#N)C[C@H]1N(C)c1ncnc2[nH]ccc12`, 80.2%. As for `O=c1cc(-c2ccccc2)oc2cc(O)cc(O)c12`, the Potency was 16.6 µM (active). Still for that read-out and setting: to `c1ccc2c(Cc3c[nH]c4ccccc34)c[nH]c2c1` belongs 10.5 µM (active); to `CC(C)(C)NC(=O)Nc1cccc(Nc2ncc(F)c(NC(C)(C)CO)n2)c1`, 13.2 µM (active); to `CC1(C)CCC2=C(O1)c1ccccc1C(=O)C2=O`, 18.7 µM (active).

In the case of `NC1=N[C@@]2(c3cc(NC(=O)c4ccc(F)cn4)ccc3F)COC[C@@H]2CS1`, the “viability, percent of control” value was 135%. For `COc1cccc2c1CCCC2CCCN1CCN(C2CCCCC2)CC1` (stereo not given), the Potency was 23.5 µM (active). Regarding `C[C@H]1[C@H](NC(=O)C(=NOC(C)(C)C(=O)O)c2csc(N)n2)C(=O)N1S(=O)(=O)O`, the “viability, percent of control” value was 115%. As to `Clc1ccc(C(c2ccc(Cl)cc2)n2cc[n+](CC(OCc3ccc(Cl)cc3Cl)c3ccc(Cl)cc3Cl)c2)cc1` (stereo not given), the Potency was 16.6 µM (active).

Take `O=C1NC(=O)C(=Cc2ccc3nccnc3c2)S1`: the Potency was 10.2 µM (active).

For `CC1(C)CCC(CN2CCN(c3ccc(C(=O)NS(=O)(=O)c4ccc(NCC5CCOCC5)c([N+](=O)[O-])c4)c(Oc4cnc5[nH]ccc5c4)c3)CC2)=C(c2ccc(Cl)cc2)C1`, the “viability, percent of control” value is 105%.

On to `CN1C[C@H]2c3ccccc3Oc3ccc(Cl)cc3[C@@H]2C1`, for which the “viability, percent of control” value was 92.9%.

As for `O=C(NCc1ccccc1)c1csc(Nc2ccncn2)n1`, the Potency was 14.8 µM (active). With `C[C@]12CCC3c4ccc(O)cc4CCC3C1CCC2=O` (stereo not given in full), the “viability, percent of control” value is 89%.

Turning to `CCCCCCCCCCCC1=C(O)C(=O)C=C(O)C1=O`, the Potency is 4.69 µM (active). The same measure, in the same setting: to `O=C(Nc1ccccc1Br)N[C@@H]1CCN(c2ccc(C(F)(F)F)cn2)C1` belongs 18.7 µM (active). `O=C(O)C=Cc1ccc(O)c(O)c1`: the “viability, percent of control” value is 90.9%. `O=C1c2ccccc2-[n+]2ccc3c([nH]c4ccccc43)c21`: the Potency was 0.59 µM (active). For `COc1ccc(-c2coc3cc(O)ccc3c2=O)cc1`, the “viability, percent of control” value is 111%.

For `COc1ccc(-n2c(C)c([N+](=O)[O-])c3ccc(O)cc32)cc1`, the “viability, percent of control” value was 80.9%. On to `COc1cc2ncnc(-n3nc(-c4ccccn4)nc3N)c2cc1OC`, for which the Potency is 8.33 µM (active).

In the case of `N#Cc1ccc(NC(=O)Nc2ccccc2Br)c2n[nH]nc12`, the “viability, percent of control” value was 69.3%. For `N[C@H](CSC(c1ccccc1)(c1ccccc1)c1ccccc1)C(=O)O`, the Potency is 10.5 µM (active). On the same count and under the same terms, with `CCn1c(C(=O)N(C2CC2)C2CC2)cc2c3c(ncn3C)c(Nc3cc(C)n(C)n3)nc21` the figure was 18.7 µM (active). Take `C[C@H](NC(=O)C(=O)Nc1ccccc1C(C)(C)C)C(=O)N[C@@H](CC(=O)O)C(=O)COc1c(F)c(F)cc(F)c1F`: the “viability, percent of control” value was 131%. Same read-out and setting: to `Cc1ccc(C(C)(O)c2nc3ccccc3s2)c(C)c1` (stereo not given) belongs 116%; to `O=C1c2c(O)cc(O)cc2O[C@H](c2cc(O)c(O)c(O)c2)[C@H]1O`, 117%; to `CC1(C)CCC[C@@]2(C)[C@@H]1CC[C@@]1(C)OC(=O)C[C@H]21`, 110%. Turning to `COC(=O)C1=CO[C@@H](O)[C@@H]2C(CO)=CC[C@@H]12`, the Potency was 23.5 µM (active). On the same count and under the same terms, to `COc1cccc(-c2cc(=O)c3ccccc3o2)c1N` belongs 3.72 µM (active); to `COc1ccc2c3c1OC1C[C@@H](O)C=C[C@@]31CCN(C)C2` (stereo not given in full), 14.8 µM (active). Consider `Cc1ccc(C(=O)Nc2cccc(C(F)(F)F)c2)cc1Nc1nc(-c2cccnc2)nc2c1cnn2C`, for which the Potency was 10.5 µM (active).

Turning to `C=C1C(=O)[C@@]23C(CC[C@@H]1[C@H]2O)[C@@]12CO[C@]3(O)[C@@H](O)[C@@H]1C(C)(C)CC[C@@H]2O` (stereo not given in full), the Potency is 10.5 µM (active).

In the case of `Cc1c(NC(=O)c2ccc(C(C)(C)C)cc2)cccc1-c1cn(C)c(=O)c(Nc2ccc(C(=O)N3CCOCC3)cc2)n1`, the Potency was 13.2 µM (active).
